CHO-K1 Ca PAM: nonselective calcium activators in parental CHO-K1 cells, primary screen, counter-screen for M1 PAM project, cell-based, Fluo-8 calcium fluorescence, full deck, 1536-well. ATP EC20; 0% at ATP EC20, 100% at ATP max. activation, % at 3 µM. hit rate 0.02% among 360,000;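 active = activation above the run cutoff, the mean activation of all test compounds plus 3 SD, cut at about 40% in these data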;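 also: peak over basal fluorescence ratio in a 140 s read after ATP addition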
M4 antag: human M4 muscarinic receptor antagonists, primary screen, CHO cells, Fluo-8 calcium fluorescence; Muscarinic acetylcholine receptor M4 (Homo sapiens), P08173; CHO-hM4 cells, ACh EC80; inhibition, % at 3 µM; hit rate 0.73% among 360,000; AID 624125, 2012;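 active = inhibition above its plate's cutoff, the mean inhibition of sample wells plus 3 SD, cut at about 27% in these data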
Target sequence (P08173 whole entry, looked up): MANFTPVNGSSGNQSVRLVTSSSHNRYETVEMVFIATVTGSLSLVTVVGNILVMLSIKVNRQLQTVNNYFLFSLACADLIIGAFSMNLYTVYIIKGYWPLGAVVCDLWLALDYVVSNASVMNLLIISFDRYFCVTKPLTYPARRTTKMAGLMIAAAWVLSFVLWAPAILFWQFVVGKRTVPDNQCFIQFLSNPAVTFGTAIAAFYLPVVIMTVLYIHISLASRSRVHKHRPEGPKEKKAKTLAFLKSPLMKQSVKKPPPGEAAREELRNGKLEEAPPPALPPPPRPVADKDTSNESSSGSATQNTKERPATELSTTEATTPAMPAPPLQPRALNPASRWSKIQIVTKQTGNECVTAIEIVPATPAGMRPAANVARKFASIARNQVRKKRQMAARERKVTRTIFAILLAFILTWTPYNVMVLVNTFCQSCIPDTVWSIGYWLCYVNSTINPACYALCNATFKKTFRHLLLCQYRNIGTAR
CHO-K1 Ca antag: nonselective inhibitor or artifact in parental CHO-K1 cells; ATP-induced calcium, Fluo-8 fluorescence; inhibition, % at 3 µM; hit rate 0.6% among 360,000;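 active = inhibition above a per-plate cutoff, the plate's mean sample inhibition plus 3 SD, cut at about 24% in these data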
M4 ag: human M4 muscarinic receptor agonists, primary screen, CHO-K1 cells, Fluo-8 calcium fluorescence; CHO-K1 hM4/Gqi5; vehicle 0%, full acetylcholine response 100%; activation, % at 3 µM; hit rate 0.14% among 360,000;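 active = activation above the run mean over all test wells plus 3 SD, cut at about 32% in these data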;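 also: peak over basal fluorescence ratio per well then scaled between controls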
M1 ag parental: counter-screen for M1 agonists: effect in parental CHO-K1 cells. Fluo-8 calcium fluorescence; scaled to maximal ATP response, vehicle zero. activation, % at 3 µM. hit rate 0.48% among 360,000. AID 602248, 2012; in the data active = activation above about 15%;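 also: untransfected CHO-K1 host cells lacking M1 receptor as counterscreen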
M4 PAM: human M4 muscarinic receptor positive allosteric modulators, primary screen, CHO-K1 cells, Fluo-8 calcium fluorescence | Muscarinic acetylcholine receptor M4 (Homo sapiens), P08173 | CHO-K1 hM4/Gqi5, ACh EC20; 0% = ACh EC20, 100% = maximal ACh | activation, % at 3 µM | hit rate 0.4% among 360,000 | AID 624126, 2012;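 active = activation above its plate's cutoff, the mean activation of sample wells plus 3 SD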
Of the large screens only hits and unclear results are named; the others gave an inactive call; ! = a repeat was not active. Only some compounds are listed: those with a hit (about 2% of all), similar ones and a draw of the others.

Nc1ccc(-n2nncc2-c2ccc(Cl)cc2)cc1	M1 ag parental 17.2
O=C(Nc1ccccc1Br)C1CCCN1S(=O)(=O)c1cccc2nsnc12 (stereo not drawn)	none
Cc1ccc(S(=O)(=O)N2CCCCC2)cc1	none
Cc1ccccc1CS(=O)(=O)c1ncc(Cl)c(C(=O)Nc2ccc(F)cc2)n1	M4 antag 29.1
O=C(C1COc2ccccc2O1)N1CCN(c2ccc(C(F)(F)F)cn2)CC1 (stereo not drawn)	M1 ag parental 24
CCN(CC(=O)Nc1ccc(OC)c(OC)c1)S(=O)(=O)c1ccc(C)cc1	none
CCOC(=O)Cn1nc(C)n(-c2ccc(C)cc2)c1=O	none
CC1CCc2c(sc3ncnc(NS(=O)(=O)c4cccs4)c23)C1 (stereo not drawn)	none
N#CC(C#N)=C1C=CC=CN1/C(=C\c1ccco1)C(=O)c1ccccc1	M4 antag 30.0
Cc1onc(-c2ccccc2)c1C(O)c1ccc(F)cc1 (stereo not drawn)	CHO-K1 Ca antag 33
Cc1cc(NS(=O)(=O)c2ccc(NC(=O)N[C@H](C(=O)O)C(C)C)cc2)no1	none
C[C@H](NC(=O)c1nc[nH]c1C(=O)NCc1ccc(CNC(=O)OC(C)(C)C)cc1)C(=O)OCc1ccccc1	M4 antag 50
CC(C)(C)S(=O)N1Cc2cc(C(=O)Nc3ccc(-c4ccccc4)cc3)nc(-c3cccc(-c4cc5ccccc5o4)c3)c2[C@@H]1CCO (stereo partly drawn)	M4 PAM 20.8
COc1ccc(NC(=O)c2cccnc2Nc2ccc(OC)cc2)cc1	M4 antag 51.7
COc1ccc(S(=O)(=O)NC(C)C(=O)N2CCCC2)cc1Cl (stereo not drawn)	none
Cc1cc(=O)n2nc(N3CCCC(C(=O)N4CCc5ccccc54)C3)sc2n1 (stereo not drawn)	M4 antag 32
COc1ccc(C(=O)c2sc(Nc3ccccc3)nc2N)cc1	none
CCCC(=O)NCC(c1cccs1)S(=O)(=O)c1ccc(Cl)cc1 (stereo not drawn)	none
O=C(C1CCN(S(=O)(=O)c2ccc(-n3cnnn3)cc2)CC1)N1CCN(c2ccccc2)CC1	none
Nc1nc(Nc2ccccc2)sc1C(=O)c1ccccc1	M4 PAM 12
O=[N+]([O-])c1ccc(Oc2ccc(C(F)(F)F)cn2)cc1	none
CN(C)CC/C=C1/c2cc(F)ccc2CSc2ccc(F)cc21	M4 antag 84
CCN(C[C@H]1N[C@@](Cc2ccccc2)(C(=O)OC)[C@H]2C(=O)N(C)C(=O)[C@@H]12)C(=O)C1CCCCC1	CHO-K1 Ca antag 26
CC1=CC(=O)C(C(C)C)=C/C1=N/OS(=O)(=O)c1ccccc1	M4 antag 79, CHO-K1 Ca antag 50, M1 ag parental 20
Cc1ccc(CNC(=O)c2ccc(N3CCC4(CC3)CC(c3cccc(Br)c3)=NO4)c([N+](=O)[O-])c2)cc1	none
CN1CCN(S(=O)(=O)c2ccc(NC(=O)Nc3cccc(Cl)c3)cc2)CC1	M4 antag 29
COc1ccc(C(=O)N2CCN(c3nc(C4CC4)nc4sc(C)c(C)c34)CC2)cc1	M4 PAM 20.3
NC(=O)c1ccc(NC(=O)COC(=O)c2ccc3c(c2)OCCO3)cc1	M1 ag parental 20
CCC(=O)Nc1nnc(Cc2ccccc2)s1	none
CC(=O)NS(=O)(=O)c1ccc(NC(=O)c2cc(-c3cccs3)nc3ccccc23)cc1	M4 PAM 21.9
CC1CCN(CCNC(=O)C2CCCN(S(=O)(=O)c3cccc4nsnc34)C2)CC1 (stereo not drawn)	CHO-K1 Ca antag 34.1
COc1ccc2[nH]c(=O)c(CN(CCO)S(=O)(=O)c3c(C)ccc4nsnc34)cc2c1	CHO-K1 Ca antag 28.9
CCc1ccc(C(=O)NNC(=O)Cn2c(=O)cnc3ccccc32)cc1	none
COc1ccc(CNC(=O)CSc2nn3c(=O)c(C(C)(C)C)nnc3s2)cc1OC	none
CCN(Cc1ccccc1)C(=O)COC(=O)Cc1c[nH]c2ccccc12	CHO-K1 Ca antag 25
Nc1cccc2c1C(=O)N(C(=O)c1ccc(Cl)c(S(=O)(=O)N3CCCCCC3)c1)C2=O	none
CCN1CCN(C2=C(NS(=O)(=O)c3ccc(NC(C)=O)cc3)C(=O)c3ccccc3C2=O)CC1	none
CCOC(=O)c1[nH]c2ccc(F)cc2c1NC(=O)Nc1ccccc1OC	M1 ag parental 16.4
CCCNC(=O)c1ccc(N2CCC3(CC2)CC(c2cccc(Br)c2)=NO3)c([N+](=O)[O-])c1	M4 antag 33
O=C(NS(=O)(=O)c1ccc(NC(=O)C2CCCO2)cc1)c1ccccc1 (stereo not drawn)	none
Cc1ccccc1C(=O)N1CC(=O)Nc2ccc(F)cc2C1c1ccccc1 (stereo not drawn)	M1 ag parental 23
COc1ccccc1NS(=O)(=O)c1cccc(-n2c(O)c(C=Nc3ccccc3C(=O)O)c3ccccc3c2=O)c1	M4 PAM 36
O=C(Oc1ccccc1)c1ccc2c(c1)C(=O)N(Cc1ccncc1)C2=O	none
Cc1ccc(NC(=O)c2cnc(N3CCN(c4ccccn4)CC3)c3ccccc23)c(Br)c1	M4 antag 30.3, CHO-K1 Ca antag 25.9
Nn1c(SCC(=O)Nc2nnc(-c3ccccc3)o2)nnc1C1CC1	none
COc1ccc(C(=O)C2CCCN(Cc3cnc(N4CCOCC4)s3)C2)cc1F (stereo not drawn)	M1 ag parental 29
CN(C)S(=O)(=O)c1ccc(-c2csc(N/N=C/c3ccco3)n2)cc1	M4 antag 30.2
O=C(CCc1nc(-c2ccccc2)no1)Nc1cccnc1	M1 ag parental 16
O=C(NC1CCCCCCC1)c1ccc(F)c(S(=O)(=O)N2CCOCC2)c1	none
CCOC(=O)Cn1nc(CC)c2ccccc2c1=O	none
CN1CCN(C(=O)N2c3ccccc3C=Cc3ccccc32)CC1	M4 antag 71
COc1cc(-c2cc(C(=O)N(C)Cc3ccccc3)c3ccccc3n2)cc(OC)c1OC	none
COc1ccc2cc3cc(C(=O)N(C)C4CCCCC4)oc3nc2c1	none
COc1ccc(-c2nn(-c3ccccc3)cc2C(=O)O)cc1OC	none
c1ccc(CNc2nc(NCCc3ccncc3)c3sccc3n2)cc1	M4 antag 100.2, CHO-K1 Ca antag 99.0, M4 ag 154.7, M1 ag parental 93.1

Compound activity (PubChem BioAssay)
